Results as given in PubChem BioAssay (NCATS).
Inconclusive results are not listed. Calls of active or inactive are those of the source. Calls follow the shape of the dose curve; as a rule, active = well fitted inhibition curve with a large enough effect; inconclusive = small, poorly fitted or top-dose-only effect; inactive = flat fitted curve, though single readings scatter.
Potency is read from the fitted curve at half-maximal effect.

What follows are molecules tested against Aldehyde dehydrogenase, mitochondrial (Homo sapiens) (UniProt P05091) (assay: qHTS for Inhibitors of the Aldehyde Dehydrogenase Family (ALDH2) Primary screen (AID 2061308; also: nearly all actives have a fitted effect of over 55% in size;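 as to activity change, negative = inhibition: plate controls were vehicle for no effect and reference inhibitor for full effect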)). Settings: ALDH2 enzyme inhibition qHTS, 1536-well; series mostly up to 56 µM; activity change, negative = inhibition: at the top concentration.
`N#CNC(=O)c1ccc(-n2cccc2/C=C2\NC(=O)N(CC(=O)Nc3cccc(F)c3)C2=O)cc1` was tested, and the “activity change, negative = inhibition” value was 12% (inactive). With `CCOC(=O)c1c(-c2ccccc2)no[n+]1[O-]` the “activity change, negative = inhibition” value was -24.6% (inactive). `Cc1c(-c2ccccc2)no[n+]1[O-]` was tested, and the “activity change, negative = inhibition” value was 12.8% (inactive). With `NC(=O)C1CCN(c2nc(-c3ccc4occc(=O)c4c3)cs2)CC1` the “activity change, negative = inhibition” value was 7.52% (inactive). In the case of `CC(=O)NC(C)c1cc(Cl)c2cccnc2c1O` (stereo not given), the “activity change, negative = inhibition” value is reported as -3.7% (inactive). For `c1cn2cc(-c3ccc4cn[nH]c4c3)nc(Nc3ccc(N4CCOCC4)cc3)c2n1`, the “activity change, negative = inhibition” value was -3.87% (inactive). For `O=C(Nc1ncc([N+](=O)[O-])s1)c1ccccc1O`, the “activity change, negative = inhibition” value was -21.1% (inactive). In the case of `O=C(O)CN1C(=O)N/C(=C\c2cccn2-c2ccc(P(=O)(O)O)cc2)C1=O`, the “activity change, negative = inhibition” value is reported as -14.2% (inactive). In the case of `O=C(c1ccc(-c2cnc3c(O)cccc3c2)cc1)N1CCNCC1`, the “activity change, negative = inhibition” value is reported as 2.65% (inactive). For `O=c1[nH]c(CN2CCOCC2)nc2sc3c(c12)CCC3`, the “activity change, negative = inhibition” value was -9.66% (inactive). `Cc1nnc(CN(C)c2ncnc3ccc(-c4ccc5c(c4)OCO5)cc23)o1` was tested, and the “activity change, negative = inhibition” value was -8.14% (inactive). `NC(=O)C1CCN(c2nc(-c3ccc4c(c3)OCCO4)cs2)CC1` was tested, and the “activity change, negative = inhibition” value was 2.26% (inactive). For `S=C(Nc1ccccn1)c1ccccn1`, the Potency was 11.2 µM (active). With `CC(C)(C)Nc1nc(C#N)nc(Nc2ccccc2)n1` the “activity change, negative = inhibition” value was 12.3% (inactive). With `CN(C)c1cccc(-c2csc(N3CCC(C(N)=O)CC3)n2)c1` the “activity change, negative = inhibition” value was -27.5% (inactive). `Cc1cc(C)nc(NC(=S)N2CCN(c3ccc4nsnc4c3)CC2)c1` was tested, and the Potency was 7.94 µM (active). For `Cc1ccc(-c2cc(C(=O)Nc3cccc(S(N)(=O)=O)c3)c3ccccc3n2)cc1C`, the “activity change, negative = inhibition” value was -5.97% (inactive). In the case of `Cc1ccc(-c2no[n+]([O-])c2C#N)cc1`, the “activity change, negative = inhibition” value is reported as -24.8% (inactive). With `Nc1ncc(-c2cccc(-c3nn4c(=O)cc(N5CCNCC5)nc4s3)c2)cn1` the “activity change, negative = inhibition” value was -4.37% (inactive). `COc1ccc(C2Nc3ccccc3C(=O)N2Cc2cccnc2)cc1COc1ccc(NC(C)=O)cc1` (stereo not given) was tested, and the “activity change, negative = inhibition” value was -10.4% (inactive). With `CNc1oc(-c2ccc3c(c2)OCCO3)nc1C#N` the “activity change, negative = inhibition” value was 19.7% (inactive). With `COc1ccc(C(=O)N(Cc2ccco2)Cc2cccs2)c(O)c1` the “activity change, negative = inhibition” value was -15.4% (inactive). In the case of `CC(CC(C)O[C@@H]1O[C@H](CO)[C@@H](O)[C@H](O)[C@H]1O)OC(=O)/C=C/c1ccc(O)cc1` (stereo not given in full), the “activity change, negative = inhibition” value is reported as -7.55% [at 28 µM] (inactive). With `COc1ccc(C2Nc3ccccc3C(=O)N2Cc2ccccc2)cc1COc1ccc(C)cc1` (stereo not given) the “activity change, negative = inhibition” value was -9.89% (inactive). `N#Cc1c(-c2cccc(O)c2)no[n+]1[O-]` was tested, and the “activity change, negative = inhibition” value was -22.5% (inactive). In the case of `CC(=O)c1ccc(N2CCN(S(=O)(=O)c3ccc4c(c3)n(C)c(=O)n4C)CC2)cc1`, the “activity change, negative = inhibition” value is reported as -8.4% (inactive). In the case of `Cc1noc(C)c1-c1ccc2ncnc(NCc3ccc(F)cc3)c2c1`, the “activity change, negative = inhibition” value is reported as -18.2% (inactive). With `Cc1c(Cl)cccc1NS(=O)(=O)c1cc2c(cc1F)NC(=O)CC2` the “activity change, negative = inhibition” value was -5.98% (inactive). For `CC(C)(O)C1CC=C(C(=O)OCC2OC(Oc3c(O)cc(C(=O)O)cc3O)C(O)C(O)C2O)CC1` (stereo not given), the “activity change, negative = inhibition” value was -13.4% [at 28 µM] (inactive). `CCOC(=O)c1ccc(O)c2ncc(N3CCC(C(=N)N)CC3)cc12` was tested, and the “activity change, negative = inhibition” value was -12.3% (inactive). In the case of `O=S1(=O)CCN(Cc2cc(NCC3CCOCC3)c3[nH]c(-c4ccccc4)cc3c2)CC1`, the “activity change, negative = inhibition” value is reported as -15.3% (inactive). In the case of `O=C1c2ccccc2NC(c2ccc(-c3ccc(F)cc3)o2)N1O` (stereo not given), the Potency is reported as 3.55 µM (active). For `COc1ccc(C2Nc3ccccc3C(=O)N2Cc2ccccc2)cc1COc1ccccc1OC` (stereo not given), the “activity change, negative = inhibition” value was 3.93% (inactive). In the case of `O=[S+]([O-])(NCC#CCSc1nnc(-c2cccc3ccccc23)o1)c1ccc(F)cc1`, the “activity change, negative = inhibition” value is reported as -21.1% (inactive). With `Cc1cc(C)nc(NC(=S)N2CCN(c3cncc4ccccc34)CC2)c1` the “activity change, negative = inhibition” value was -9.03% (inactive). With `COc1ccc(-c2csc(NC(=O)c3ccncc3NS(=O)(=O)c3ccc(C)cc3)n2)cc1` the “activity change, negative = inhibition” value was -11.8% (inactive). For `O=S(=O)(Nc1cc(O)cc2cccnc12)c1ccc(Cl)s1`, the Potency was 0.631 µM (active). In the case of `COc1cc2ncc(-c3ccccc3)nc2cc1OC`, the “activity change, negative = inhibition” value is reported as -0.561% (inactive). `Cc1noc(C)c1N[S+](=O)([O-])c1ccc(NC(=O)Cc2ccc(Cl)c(Cl)c2)cc1` was tested, and the “activity change, negative = inhibition” value was -4.13% (inactive). For `O=C1CCc2cc(S(=O)(=O)Nc3cc(F)cc(Cl)c3)c(F)cc2N1`, the “activity change, negative = inhibition” value was -6.86% (inactive).
